Measured values from PubChem BioAssay (NCATS).
Results filed as inconclusive are left out. Values without a mark were called inactive. Calls of active or inactive are those of the source. The call rests on the fitted dose curve; in most records, active means well fitted curve in either direction with a large enough effect (not every such curve was filed as active); inconclusive means small, poorly fitted or top-dose-only effect, or another doubt; inactive means flat fitted curve, though single readings scatter.

biological target: Mitogen-activated protein kinase 10 (Mus musculus) (UniProt Q61831); experiment: JNK3 AlphaScreen Assay (AID 530); conditions: JNK3 lysate, c-Jun phosphorylation; series mostly up to 57.1 µM; activity change, negative = inhibition: at the top concentration;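 further: kinase came from lysate of stimulated human HepG2 cells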
Excerpt: NIH Chemical Genomics Center [NCGC]
NIH Molecular Libraries Screening Centers Network [MLSCN]
The c-jun N-terminal kinase (JNK) family are serine/threonine protein kinases that phosphorylate c-jun, a component of the transcription factor […] (AP-1). JNK kinases are members of the mitogen-activated protein kinase family including the extracellular regulated kinases and p38 kinases. Three JNK genes (JNK 1, 2, and 3) have been identified in humans so far. JNK1 and JNK2 have a broad distribution and JNK3 is primarily found in neuronal tissues and cardiac myocytes.
JNK3 has been under consideration as a target for the treatment of neurodegenerative disorders. […] JNK pathway is also involved in pathological process in a mouse model of Parkinson's disease (Xia et al., 2001).
Given these potential tissue distributions and links to neuroprotection, JNK3 inhibitors should provide useful investigational tools to study the role of this kinase in several diseases including, arthritis, stroke, myocardial infarction, ischemic injury and Parkinson's disease.
A homogeneous AlphaScreen is developed to measure the activity of JNK3. AlphaScreen is a two bead-based proximity-dependent chemical energy transfer luminescent assay platform. The phosphorylation of a biotinylated c-jun substrate by JNK3 can be detected with an antibody raised against phosphorylated c-jun. This process brings streptavidin donor beads and Protein-A acceptor beads to within a proximity range of <200 nm, and subsequently lead a chemical luminescent reaction upon exciting donor beads with 680 nm laser excitation light. Inhibition of JNK3 activity by small molecules and subsequent decrease in the antibody binding to biotinylated c-jun could attenuate or abolish this chemical luminescent reaction.
Yang DD, Kuan CY, Whitmarsh AJ, Rincon M, Zheng TS, Davis RJ, Rakic P and Flavell RA (1997) Absence of excitotoxicity-induced apoptosis in the hippocampus of mice lacking the Jnk3 gene. Nature 389:865-870. [PMID: 9349820]
Herdegen T, Claret FX, Kallunki T, Martin-Villalba A, Winter C, Hunter T, and Karin M (1998) Lasting N-terminal phosphorylation of c-Jun and activation of c-Jun N-terminal kinases after neuronal injury. J.Neurosci. 18:5124-5135. [PMID: 9651196]
Xia XG, Harding T, Weller M, Bieneman A, Uney JB and Schulz JB (2001) Gene transfer of the JNK interacting protein-1 protects dopaminergic neurons in the MPTP model of Parkinson's disease. Proc.Natl.Acad.Sci.U.S.A. 98:10433-10438.
NCGC Assay Protocol Summary:
GST-cJun (1-79) (Stratagene, La Jolla CA, #205145) was biotnylated by PerkinElmer (PerkinElmer-BioSignalInc. Montreal, Canada) and was detectable by the streptavidin Donor beads. Anti-(phospho)cJun (Ser73) antibody was from UpState (Charlottesvilles, VA, #06-659). JNK3-containing lysates were generated from HepG2 cells and pre-activated by interleukin1-beta and tumor necrosis factor alpha. All reagents were stored at -20 C before using. Phosphorylated biotinylated-GST-cJun was recognized by Anti-(phospho)cJun (Ser73) antibody and this process brings acceptor and donor beads together. Therefore JNK3 phosphorylation of cJun can be measured by Alpha reading by EnVision (PerkinElmer, Boston, MA).
The composition of kinase buffer was (in mM) 20 tris- HCl (pH 7.6) 10 MgCl2, 1 DTT, and 0.1 Na3VO4 and 0.01% Tween-20. Beads were diluted in detection buffer containing (in mM) 20 tris-HCl (pH 7.7), 20 NaCl and 80 EDTA and 0.3% BSA. The assay was performed at room temperature. All compounds were screened as titrations from 0.6 nM to 46 uM final concentration. The assay was performed in 1536-well format (white solid bottom and untreated) as follows:
Sequence,Parameter,Value,Description
1,Reagent,3 uL,Biotin-GST-cJun, Anti-(phospho)cJun and pre-activated JNK3-containing lysates
2,Compound,23 nL,Final concentration was 0.6nM to 46uM
3,Time,15 minutes,Room Temperature
4,Reagent,1 uL,ATP final concentration 10uM
6,Reagent,0.5 uL,2ng/well bead mixture
[…]
On the % scale 0 is the no-effect control and ±100 the full control effect.

In order of rising “activity change, negative = inhibition” value:
1. C[N+]1(C)[C@@H]2CC[C@H]1CC(OC(=O)c1c[nH]c3ccccc13)C2 (stereo not given in full)  -23.4%
2. O=c1ccc2[nH]cc(C3=CCNCC3)c2[nH]1  -20.8%
3. C[N+](C)(C)CC#CCOC(=O)Nc1cccc(Cl)c1  -16.6%
4. C[C@H]1CCC[C@H](O)CCCCCc2cc(O)cc(O)c2C(=O)O1  -15.3%
5. CCS(=O)(=O)Nc1cccc(C(=C2CCCCC2)c2cnc[nH]2)c1  -12.6%
6. Oc1cc(Cl)c(Cl)cc1Cl  -11.1%
7. Clc1ccc(N2C[C@H]3CC[C@@H](C2)N3)nn1  -10.2%
8. O=CC=O  -7.18%
9. c1ccc2c(N3CCNCC3)cccc2c1  -6.7%
10. CCCN1CCc2cc(O)cc3c2[C@H]1Cc1ccc(O)c(O)c1-3  -5.94%
11. N#CCCN  -5.75%
12. O=[N+]([O-])c1ccc2nc(N3CCNCC3)ccc2c1  -4.8%
13. Cc1sc2ccccc2c1CC1=NCCN1  -1.56%
14. O=[N+]([O-])c1ccc(F)c([N+](=O)[O-])c1  -0.859%
15. C[C@@H]1O[C@H](C[N+](C)(C)C)CS1  0.505%
16. CCN(CCCl)Cc1ccccc1Br  3.55%
17. COc1ccc2[nH]c3c(c2c1)CCNC3  4.36%
18. O=[N+]([O-])c1cc(O)c(O)c([N+](=O)[O-])c1  4.46%
19. COc1ccc2c(c1OC)C(=O)OC2C1c2cc3c(cc2CCN1C)OCO3 (stereo not given)  4.83%
20. CC(C)(C)c1cc(C=C(C#N)C#N)cc(C(C)(C)C)c1O  5.26%
21. CCCn1c(C)c(C(=O)c2ccc3ccccc3c2)c2ccccc21  6.32%
22. NCCc1ccc(S(=O)(=O)F)cc1  7.61%
23. ClC=C(Cl)Cl  8.49%
24. C[N+]1(C)CCN(c2ccccc2)CC1  12.4%
25. O=S1(=O)N(CCN2CC=C(c3c[nH]c4cc(F)ccc34)CC2)c2cccc3c2N1CCC3  19.1%
26. C[C@@H]1[C@@H]2Cc3ccc(O)cc3[C@@]1(C)CCN2CC1CC1  28.6%
27. NC(=O)CI  29.9%
28. Nc1ccc(CCN2CCN(c3cccc(C(F)(F)F)c3)CC2)cc1  51.8%

In the case of CCOC(=O)c1ccccc1C(=O)OCC, the outcome is reported as “inactive”.
In the case of CCCN(CCC)[C@H]1CCc2c(F)ccc(O)c2C1, the outcome is reported as “inactive”.
For O=C/C=C/c1ccccc1, the outcome was “inactive”.
NNC(N)=O was tested, and the outcome was “inactive”.
NCCc1c[nH]c2ccc(C(N)=O)cc12 was tested, and the outcome was “inactive”.
O=C1C=CC(=O)C=C1 was tested, and the outcome was “inactive”.
For c1ccc2c(c1)[I+]c1ccccc1-2, the outcome was “inactive”.
For [O]=[Cr](=[O])([OH])[O][Cr](=[O])(=[O])[OH], the outcome was “inactive”.

In order of falling “activity change, negative = inhibition” value:
1. CN1[C@@H]2CC[C@H]1CC(OC1c3ccccc3CCc3ccccc31)C2 (stereo not given in full)  5.33% [at 25.6 µM]
2. C[C@@H](Cc1ccccc1)NCCC(c1ccccc1)c1ccccc1  4.21% [at 25.6 µM]
3. CCC1(C)CC(=O)NC(=O)C1  0.996% [at 25.6 µM]

With c1cc2c(c(NC3=NCCN3)c1)CCCC2 the activity change, negative = inhibition was 3.19% [at 11.4 µM].
